# Screening results: PubChem BioAssay, several laboratories
# Sampled rows, rich in hits. Any-hit rate of the full collection: about 21%.
# MRP-1 activ: activators of MRP-1; H69AR cells + doxorubicin, viability rescue, CellTiter-Glo; AID 799; 140,000 compounds, 0.61% hits; viability increase, % at 10 µM;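 active = viability gain under doxorubicin at or above a set limit, the compound median plus 3 SD, cut at about 4.7% in these data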;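 note: MRP-1 overexpressing cells given doxorubicin 25 µM after compound pretreatment; 18-22 h compound pretreatment then 72 h with doxorubicin before readout; 0% = doxorubicin-only wells and 100% = vehicle-treated cells without doxorubicin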
# CYP2C19 inh: human CYP2C19 inhibition; inhibition, % at 5 µM; 96,000 compounds, 21% hits; AID 778; P33261; CYP2C19 Supersomes, luciferin-H EGE luminescence, 30 min;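 active = CYP2C19 inhibition above a set limit at 5 µM in the primary screen, cut at about 50% in these data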;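 note: plate controls were negative control wells for no effect and 2.5 mM tranylcypromine positive control for full effect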
# CYP2C9 inhib: human CYP2C9 inhibition. P11712. CYP2C9 Supersomes, luciferin-H conversion, luminescence. inhibition, % at 5 µM. 96,000 compounds, 20% hits;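 active = blocking of liver enzyme CYP2C9 beyond about 50% at 5 µM, limit read from the data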
# Target sequence (P11712 whole entry, looked up): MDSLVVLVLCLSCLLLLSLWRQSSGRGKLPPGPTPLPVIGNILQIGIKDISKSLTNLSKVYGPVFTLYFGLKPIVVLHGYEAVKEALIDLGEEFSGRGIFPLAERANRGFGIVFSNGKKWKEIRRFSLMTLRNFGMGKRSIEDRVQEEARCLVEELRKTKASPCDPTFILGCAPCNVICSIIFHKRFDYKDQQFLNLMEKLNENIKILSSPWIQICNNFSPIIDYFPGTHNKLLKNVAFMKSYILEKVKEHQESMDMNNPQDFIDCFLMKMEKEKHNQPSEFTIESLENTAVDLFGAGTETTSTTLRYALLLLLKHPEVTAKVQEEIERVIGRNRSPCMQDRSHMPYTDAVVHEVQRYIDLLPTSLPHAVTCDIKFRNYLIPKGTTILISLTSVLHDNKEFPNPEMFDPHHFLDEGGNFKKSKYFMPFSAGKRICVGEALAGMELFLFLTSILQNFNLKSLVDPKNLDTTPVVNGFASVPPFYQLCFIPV
# MRP reversal: reverses drug resistance mediated by MRP; H69AR cells + 2 uM doxorubicin, CellTiter-Glo, 72 h; differential viability (reversal), % at 10 µM; 85,000 compounds, 0.04% hits; AID 602;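 active = viability drop by adding the cancer drug above about 55%, with treated viability meeting a 40% cutoff, limit read from the data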;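 note: viability without doxorubicin minus viability with 2 µM doxorubicin for each compound; larger differential means the compound sensitizes cells more to doxorubicin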
# CYP2C9 act: activators of human CYP2C9. 96,000 compounds, 1.4% hits. recombinant CYP2C9, luciferin-H conversion, luminescence; stronger effect = higher value; factor 1 = untreated enzyme, 0 = blocked. P11712. activation factor at 5 µM;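 active = activation factor of 2 or more for CYP2C9 at a 5 µM dose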;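 note: 0 = sulfaphenazole-blocked wells and 1 = vehicle-only wells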
# CYP2C19 activ: increases human CYP2C19 enzyme activity; AID 1025; P33261; recombinant CYP2C19, luciferin-H EGE luminescence; stronger effect = higher value; 0 = fully inhibited enzyme, 1 = untreated enzyme; activation factor at 5 µM; 96,000 tested, under 10 active;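 active = activation factor of at least 2 at 5 µM in the primary screen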;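 note: 0 = wells with 2.5 mM tranylcypromine and 1 = vehicle-only wells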
# * hit, by the source's call; / = not tested or not shown.
SMILES,MRP-1 activ,CYP2C19 inh,CYP2C9 inhib,MRP reversal,CYP2C9 act,CYP2C19 activ
C=CCN1C(=O)C2(/C(=C(\O)c3ccc4c(c3)OCCO4)C(=O)C(=O)N2CCCOC)c2ccccc21 (stereo unspecified),-1,-15,-25,8,1.3,1.1
CCN(c1ccccc1)S(=O)(=O)c1cnc[nH]1,-1,98*,100*,7,0,0
Cc1cc(=O)[nH]c(SCCCOc2ccc3c(c2)CCC3)n1,-1,43,-27,-8,1.3,0.6
COc1ccnc(N=CNOCc2cccc(Cl)c2Cl)c1C#N,-2,58*,8,13,0.9,0.4
COC(=O)Cn1c(C(F)(F)F)nc2ccccc21,-2,/,/,0,/,/
Nc1nnc(SCCCC(=O)c2ccccc2)s1,-2,/,/,/,/,/
CCCc1cc(C(=O)NCCc2ccccc2)no1,0,63*,40,8,0.6,0.4
CC1CC(C)CN(C(=O)CSCC(=O)Nc2nc(-c3cccs3)cs2)C1 (stereo unspecified),-1,40,84*,0,0.2,0.6
COc1ccc(OCCCC(=O)NC(C)c2ccccc2)cc1 (stereo unspecified),-1,57*,-36,7,1.4,0.4
O=C(CCc1ccc(Oc2cc([N+](=O)[O-])cc([N+](=O)[O-])c2)cc1)N1CCCCC1,-3,54*,82*,/,0.2,0.5
COc1ccc(S(=O)(=O)N(CCc2ccccc2)CC(=O)O)cc1OC,1,-7,16,-12,0.8,1.1
CCN(CC)C(=O)CSc1ncnc2sc(-c3ccccc3)cc12,-3,97*,93*,-3,0.1,0
COC(=O)CNC(=O)CSc1nc(N)cc(=O)[nH]1,0,-12,13,/,0.9,1.1
CC1(C)C(=O)OC(c2ccco2)C(C)(C)C1=O (stereo unspecified),-1,34,-2,10,1,0.7
N#Cc1ccc(Oc2ccc(/C=N/O)cn2)cc1,-1,26,-11,/,1.1,0.7
COc1ccc(CCNC(=O)CN(C)S(=O)(=O)c2cccs2)cc1OC,0,31,5,-4,0.9,0.7
Cc1ccc(Cn2ncc3c(N4CCN(c5ccc(C)cc5)CC4)ncnc32)cc1,0,-16,11,7,0.9,1.2
CCOC(=O)c1c(C)noc1CP(=O)(c1ccccc1)c1ccccc1,-1,/,/,-6,/,/
COC(=O)c1cc(Br)c(=O)n(-c2cc(C)on2)c1,-2,59*,50*,3,0.5,0.4
C=CCn1c(=O)c2ccccc2n2c(SCc3nc4ccccc4s3)nnc12,-2,62*,37,-19,0.6,0.4
Cc1[nH]nc2c1C1(C(=O)N(Cc3ccc(Cl)cc3)c3ccccc31)C(C#N)=C(N)O2 (stereo unspecified),-3,89*,92*,-38,0.1,0.1
CCOC(=O)c1c(NC(=O)CN2CCOCC2)sc(C(=O)NC)c1C,-4,37,39,/,0.6,0.6
COc1cccc(C(=O)N(Cc2ccc(N(C)C)cc2)C2CCS(=O)(=O)C2)c1 (stereo unspecified),-1,23,-6,5,1.1,0.8
Nc1nnc(SCC(=O)NN2C(=O)NC3(CCCCC3)C2=O)s1,-3,/,/,/,/,/
Cc1ccc(NC(=O)C2C(c3ccccc3)C=CC(c3ccccc3)C2C(=O)O)cc1 (stereo unspecified),1,4,25,/,0.8,1
SMILES,MRP-1 activ,CYP2C19 inh,CYP2C9 inhib,MRP reversal,CYP2C9 act,CYP2C19 activ
COc1ccc(C/C(O)=C(\C#N)c2nc3ccccc3s2)cc1,0,-1,68*,-15,0.3,1
Cc1c(NC(C)c2cc(Cl)ccc2O)c(=O)n(-c2ccccc2)n1C (stereo unspecified),-4,96*,68*,3,0.3,0
Cc1n[nH]c(C)c1Cc1ccc(C(=O)O)cc1,0,-4,-6,10,1.1,1
O=C(O)CCCc1nc2ccccc2s1,-2,55*,4,3,1,0.4
Cc1ccc(S(=O)(=O)/C(C#N)=C/c2c(N3CC(C)OC(C)C3)nc3c(C)cccn3c2=O)cc1 (stereo unspecified),-1,7,72*,3,0.3,0.9
COc1ccc(CNC(=O)CSc2nc3nc(C)cc(C)n3n2)cc1,-1,20,61*,-13,0.4,0.8
Cc1occc1C(=O)Nc1cccc(C(F)(F)F)c1,2,/,/,-7,/,/
O=C(CN(C1CC1)S(=O)(=O)c1ccc(S(=O)(=O)NC2CCCCC2)cc1)Nc1ccccc1,-6,97*,96*,-20,0,0
CCOC(=O)C1=C(C)OC(N)=C(C#N)C1c1ccc(OC)c(C)c1OC (stereo unspecified),-1,73*,55*,0,0.4,0.3
OCCn1c(SCCOc2ccccc2)nc2ccccc21,-2,75*,7,7,0.9,0.2
O=C(Nc1cccnc1)c1ccc(Cl)c(S(=O)(=O)N2CCCCCC2)c1,-4,88*,85*,-17,0.1,0.1
COC(=O)c1cc2c(s1)-c1ccccc1OC2,-1,65*,6,13,0.9,0.4
Cc1ccc(-n2[nH]c(C)c(CCC#N)c2=O)cc1,1,/,/,/,/,/
O=C(CC(c1ccccc1)c1ccco1)Nc1nccs1 (stereo unspecified),-1,/,/,/,/,/
NS(=O)(=O)c1cccc(NC(=O)CSc2nc3ccccc3c(=O)n2CCCN2CCOCC2)c1,-2,/,/,/,/,/
CC(C)C(C(=O)NCc1ccco1)N(C(=O)CNS(=O)(=O)c1ccccc1)C1CCCC1 (stereo unspecified),-4,7,-19,11,1.2,0.9
Cc1c(C(=O)Nc2ccccc2)oc2c1C(=O)CC(C)(C)C2,1,-1,29,19,0.7,1
CCCCOC(=O)Cn1c(=O)n(CC(=O)OCCCC)c2ccccc21,0,44,50*,17,0.5,0.6
OC(Cn1cccn1)c1ccccc1 (stereo unspecified),-1,-11,-10,9,1.1,1.1
CCOc1cc(/C=N/NC(N)=O)cc(Br)c1OCC(=O)Nc1ccccc1C,-5,59*,82*,/,0.2,0.4
CCc1ccc(NC(=O)CSc2nc3ccccc3c(=O)n2CCCC(=O)N2CCCC2)cc1,-4,37,38,-45,0.6,0.6
CCN(CC)S(=O)(=O)c1ccc(NC2CCCc3ccccc32)nc1 (stereo unspecified),-3,/,/,7,/,/
O=C(NCc1ccccc1)C(c1ccc(F)cc1)N(Cc1cccs1)C(=O)c1cnccn1 (stereo unspecified),-2,/,/,/,/,/
O=C(O)CC(c1ccccc1)c1ccccc1,0,-5,52*,11,0.5,1.1
Cc1cc([N+](=O)[O-])ccc1NCc1ccccc1,0,87*,52*,/,0.5,0.1
O=C(CCCCl)Oc1ccc2cc(-c3ccc4ccccc4n3)c(=O)oc2c1,0,/,/,/,/,/
Cc1ccc(-c2csc3ncnc(-n4cnc5ccccc54)c23)cc1,-4,/,/,/,/,/
